# In ChEMBL document CHEMBL3988442, “University of Dundee, Small-Polar-MMV Screening Library” (2021):
# Experiments:
# [1] = target: T1, Aspartate--tRNA(Asp/Asn) ligase (Mycobacterium tuberculosis (strain ATCC 25618 / H37Rv)) (UniProt P9WFW3); assay: Assay for Asp RNA synthetase-1 from Mycobacterium tuberculosis; assay type: functional; set-up: scale not given: direction of the effect not stated beside the values; conditions: 30 µM; also: in the data most compounds retested in dose-response had high values
# T1 sequence (whole entry): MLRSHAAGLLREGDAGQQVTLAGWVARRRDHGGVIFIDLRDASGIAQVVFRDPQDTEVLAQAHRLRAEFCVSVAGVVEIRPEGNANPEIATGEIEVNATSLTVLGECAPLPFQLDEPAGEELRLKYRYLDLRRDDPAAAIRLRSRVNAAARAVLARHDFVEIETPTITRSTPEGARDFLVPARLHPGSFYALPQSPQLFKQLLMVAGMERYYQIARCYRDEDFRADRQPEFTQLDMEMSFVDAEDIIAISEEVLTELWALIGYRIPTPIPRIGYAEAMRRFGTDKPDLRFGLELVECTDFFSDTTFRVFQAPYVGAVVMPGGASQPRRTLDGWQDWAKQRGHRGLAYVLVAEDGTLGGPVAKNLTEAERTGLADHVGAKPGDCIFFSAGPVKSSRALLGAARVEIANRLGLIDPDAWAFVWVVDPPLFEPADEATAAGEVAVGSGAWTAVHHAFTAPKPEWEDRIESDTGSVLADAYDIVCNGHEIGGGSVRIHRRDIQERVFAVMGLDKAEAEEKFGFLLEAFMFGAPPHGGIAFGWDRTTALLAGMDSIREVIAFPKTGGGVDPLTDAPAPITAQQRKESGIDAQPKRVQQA
# [2] = target: Shiga toxin 2 (Escherichia coli O157:H7) (UniProt P09385+P09386); assay: E. coli 0.157:H7 Shiga Toxin SOP - stx2 screening assay; assay type: functional; set-up: scale not given: direction of the effect not stated beside the values; conditions: 30 µM
Structure (SMILES),Percent Effect [1],Percent Effect [2]
Cc1cc2n(n1)CC(CNCc1ccnc(-n3ccnc3C)c1)CN2 (centres undefined),-2.39%,-3.5%
Cc1nn(C)c2sc(C(=O)N3CCCC(n4ccnc4C)C3)cc12 (centres undefined),-1.41%,-28.1%
Cc1cc(C)n(CC(=O)N2CCC(NS(C)(=O)=O)CC2)n1,-2.75%,32.8%
Cc1cc(NC(=O)NCC(C)N2CCc3ccccc32)no1 (centres undefined),2.59%,-1.83%
COCCOc1ccc(NC(=O)C2CCC2)cn1,-1.46%,-10.4%
Cc1noc(C)c1CN1CCc2nn(C(C)C)c(=O)cc2C1,7.84%,-14%
O=S(=O)(C1CC1)N1CC[C@]2(C[C@@H](Oc3ccccn3)CO2)C1,-1.12%,-6.89%
CC(C)c1cc(NCC(C)N2CCCC2)n2nccc2n1 (centres undefined),1.77%,-11.9%
Cc1nc(CN(C)C(=O)Nc2cnn(CC3CCCO3)c2)cs1 (centres undefined),2.17%,-5.02%
CC(=O)N1CC[C@H]2OCC[C@@H](C(=O)N3CCCCO3)[C@@H]2C1,0.958%,-16.9%
Cn1cc(CCC(=O)N2CCN(Cc3ccncc3)CC2)cn1,-1.76%,1.29%
COC1COC2(CCN(Cc3ccccc3Cl)CC2)C1 (centres undefined),3.77%,-11.8%
Cc1noc2ncc(C(=O)NCC3CCN(C(C)C)C3)cc12 (centres undefined),1.08%,17.2%
Cc1ncsc1C(=O)N1CCCC(c2noc(C(C)C)n2)C1 (centres undefined),-6.6%,-6.13%
CC(C(=O)N1CCN(c2cnccn2)CC1)n1cncn1 (centres undefined),2.72%,2.13%
O=C(Cc1ccsc1)N1C[C@@H]2CN(Cc3ccoc3)CCO[C@@H]2C1,-1.48%,-6.92%
COC(=O)c1cccn1C1CCN(C(=O)c2cc(F)ccc2F)CC1,1.88%,19.6%
O=C(c1cscn1)N1CCC[C@]2(C[C@H](OCC3CC3)CO2)C1,3.34%,-17.4%
COc1ccc(CNCc2ccnc(N3CCOCC3)c2)c(OC)c1,1.38%,17.1%
COc1ccc(CN(Cc2cncn2C)CC2CCCO2)cc1OC (centres undefined),4.27%,10.9%
Cn1cnc2c1CCN(CCCc1ccccc1)C2,1.13%,1.04%
O=C(O)[C@@H]1CN(C(=O)c2cc(C3CC3)n[nH]2)C[C@H]1c1cccc(F)c1,-3.42%,-8.72%
CN(Cc1ccsc1)C(=O)c1cccc(NS(C)(=O)=O)c1,-4.16%,-32.9%
COc1ccc(C2=CCN(C(=O)C3CCN(C)C(=O)C3)CC2)cc1 (centres undefined),3.17%,27.5%
Cn1cnc(-c2cc(C(=O)N3CCOCC3)c3ccccn23)c1,1.18%,-6.75%
O=C(O)C1(Cc2cc(-c3ccc(F)cc3F)no2)CCOCC1,0.819%,-13.5%

Structure (SMILES),Percent Effect [1],Percent Effect [2]
Cc1nc(CN2CCCN(C(=O)C(C)OCC3CC3)CC2)cs1 (centres undefined),-3.97%,-12.8%
COc1ccc(C(=O)Nc2cnn(CC(=O)NC3CCCC3)c2)c(O)c1,1.25%,-54.5%
CCN(CCn1cccn1)Cc1nc(-c2ccccc2F)oc1C,-0.808%,-3.06%
O=c1c2sccc2nc2n1CCN(Cc1cccs1)CC2,6.74%,8.96%
CN(C)CC1CN(Cc2coc(-c3cccs3)n2)CCO1 (centres undefined),2.66%,-25.6%
CC(C)NC(=O)c1ccc2c(c1)nc1n2CCN(C(C)C)C1,-0.435%,-61.8%
COc1ccc(CN2C[C@H]3CC[C@](O)(c4ccc(C)cn4)[C@H]3C2)c(F)c1,2.93%,14.7%
CCOc1ccccc1C(=O)NS(=O)(=O)c1ccc2c(c1)OCCCO2,-0.534%,19.9%
COc1ccccc1CC(=O)NCCCN1CCCC1C(=O)N(C)C (centres undefined),5.61%,-5.75%
O=C(CCOc1cccc(F)c1)N1CCCC(n2cncn2)C1 (centres undefined),-2.92%,5.88%
CC(C)NC(=O)C1CN(C(=O)c2ccco2)CC12CCOCC2 (centres undefined),9.32%,1.11%
Cc1nn(C)c(N(C)C)c1CNCc1cccnc1-n1cncn1,-4.35%,-5.81%
CCCNC(=O)Nc1cc2c(cc1SC)OCCO2,-0.324%,-0.581%
Cc1cc(CN2CCN(C(C)c3nc(C4CC4)no3)CC2)no1 (centres undefined),3.89%,-2.55%
Cc1c(C2CCCN(C(=O)Cc3ccccn3)C2)n2c(nc1=O)CCC2 (centres undefined),2.63%,-14.2%
Cc1ccc(C(C)N(C)Cc2nc3c(cnn3C)c(=O)[nH]2)cc1 (centres undefined),1.46%,12.8%
Cn1cnc2c1CCN(Cc1nc(Cc3ccccc3)no1)C2,-1.94%,15.1%
O=C(Cc1ccccn1)N1C[C@@H]2CC[C@H](C1)N(Cc1ccccc1)C2=O,-1.24%,-4.09%
Cc1ccc2c(c1)C1(CC2)CCN(c2nncs2)CC1,1.71%,6.27%
CN(C)Cc1nnc(C2CCN(c3nccc(N)n3)CC2)n1C1CC1,2.12%,-41.2%
O=C(c1cccc2cccnc12)N1CCCN(c2cccnn2)CC1,-6.72%,3.11%
Cc1ccc(CN2CCc3ncnc(C4CC4)c3CC2)s1,9.9%,-8.76%
CCc1nccn1C1CCCN(C(=O)c2csc(COC)n2)C1 (centres undefined),4.12%,-14.9%
Cc1cc(F)ccc1CN1CCCC2(C1)OCCO2,-5.59%,10.5%
Cc1cccc(C)c1NC(=O)CCNC(=O)c1ccoc1,-1.5%,15.3%
O=C1CN(Cc2nnc(-c3ccc(Br)o3)o2)CCN1,-1.11%,-65.1%

Structure (SMILES),Percent Effect [1],Percent Effect [2]
CCn1cc(CN2CCCN(C(=O)c3ccn(C)c(=O)c3)CC2)cn1,1.33%,-0.744%
COc1ccc(-c2nc(CN3CC(n4nc(C)cc4C)C3)no2)cc1,5.02%,-49.6%
CCCS(=O)(=O)N1CCN(c2cc(-n3nc(C)cc3C)nc(C)n2)CC1,-3.15%,-4.71%
CCc1nccn1C1CCCN(C(=O)c2cc3nc(C)ccc3o2)C1 (centres undefined),-2.42%,20.3%
O=C(CN1CCOC(Cn2cccn2)C1)NCCc1ccc(F)cc1 (centres undefined),4.34%,12%
CCN1CCC(NC(=O)CN2CCc3c(nc(C4CC4)n3C)C2)CC1,-3.88%,7.04%
COc1ccc(CN2C[C@@H]3COC[C@]3(CN(C)C)C2)cc1,2.52%,3.85%
COCCN1CCC(CN(CC2CCCO2)C(=O)CCNC(C)=O)CC1 (centres undefined),-0.167%,-3.65%
CC(C)n1ccnc1CN1CCCN(C(=O)c2nccnc2N)CC1,-6.9%,-13.7%
Cc1cnn(CC2CCCN2C(=O)c2cc(Cl)ccc2F)c1 (centres undefined),1.32%,-18.5%
COC(=O)N1C[C@H]2CC[C@@H]1CN(Cc1cscn1)C2,-3.45%,17.3%
Cc1ccc(NS(=O)(=O)c2cc3c(c(C(=O)O)c2)OCCO3)c(F)c1,-2.58%,-5.6%
CC(C)c1cc(NC(=O)CN2CCNC(=O)C2)on1,2.59%,-3.5%
O=C(c1ccncc1F)N1CCN(CC2CC2)c2ncccc2C1,2.79%,-37.6%
Cc1nc(C2CCCN2Cc2ncc(C(C)C)o2)no1 (centres undefined),-2.92%,-16.6%
CN(C)C(=O)N1C[C@@H]2CC[C@H](C1)N(Cc1ccc3nsnc3c1)C2,6.27%,-56.9%
CN1CCN(C(=O)CC2CCN(CCc3ccccn3)CC2)CC1,-2.94%,8.24%
CCc1nnc2n1CCN(C(=O)CN(C)Cc1ccccc1)C2,-3.23%,15.9%
CCc1nc(C2CCCN2C(=O)CCCn2cccn2)no1 (centres undefined),-0.232%,-5.5%
O=C(c1ccsc1)N1CCc2c(CNc3ncccn3)n[nH]c2C1,-0.641%,-33.5%
Cc1noc(C2CCCN(C(=O)c3ccc(Br)o3)C2)n1 (centres undefined),-2.54%,-8.47%
Cc1noc([C@@]23CCO[C@@H]2CCN(CC2CCOCC2)C3)n1,6.14%,-16.8%
CNC(=O)C1(CCCc2cccnc2)CCCCN1 (centres undefined),0.849%,0.867%
Cc1cc(C(=O)N2CCCCC2c2nc(C)cs2)[nH]n1 (centres undefined),-5.22%,-15.7%
Cc1nn(C)c(C)c1C1CCCN1C(=O)CCc1cscn1 (centres undefined),-2.02%,20.4%
Cc1cnn(CC2CCCN2Cc2nnsc2Cl)c1 (centres undefined),-2.88%,9.02%

Structure (SMILES),Percent Effect [1],Percent Effect [2]
CC1CCCN(Cc2c(C3CCOCC3)[nH]c3ncccc23)C1 (centres undefined),3.59%,12.7%
CC(C)NC(=O)c1nnn(-c2cccc(C(F)(F)F)c2)c1N,0.111%,-1.08%
Cc1ccc2c(ccn2CCC(=O)N2CCC(C(N)=O)CC2)c1,0.842%,-2.06%
c1nc2n(n1)CC(NCc1csc(-c3ccsc3)n1)CC2 (centres undefined),-1.92%,-23.2%
O=C(NCCNc1cnccn1)N1CCCC1,-2.84%,2.11%
COCCC(=O)N1CCCC2(CCC(=O)N2CCOC)CC1 (centres undefined),0.751%,-11.1%
Cc1n[nH]cc1CNc1ccc2c(c1)CN(C(=O)OC(C)(C)C)CC2,2.29%,-13.2%
COc1cccc(CN2CCCC3(CCN(C(=O)[C@H]4CCCO4)C3)C2)c1 (some centres undefined),2.84%,5.38%
CCCc1cc(=O)[nH]c2nnc(SCC(=O)NCc3ccc(C)cc3)n12,-7.99%,2.17%
CC(NC(=O)N(C)Cc1ccsc1)c1ccc2c(c1)NC(=O)CO2 (centres undefined),-2.41%,18.1%
COCCc1noc(CNC2CCSC2)n1 (centres undefined),-5.83%,6.26%
Cc1noc(C)c1CN1C(=O)[C@H]2CC[C@@H]1CN(Cc1cccnc1N)C2,3.56%,-24.1%
CNC(=O)c1cnc(/C=C/c2cc(OC)c(OC)c(OC)c2)s1,-0.971%,-44.8%
Cn1ccc(C(=O)N2CCC(Cc3cnc4[nH]ccc4c3)CC2)n1,0.283%,19.7%
Cn1cc(-c2nc(CNCCn3cccn3)cs2)cn1,-0.0111%,-121%
CNC(=O)CS(=O)(=O)Cc1coc(-c2ccc(OC)cc2)n1,-0.993%,-5.58%
CC(C)C(C(=O)N1CCN(c2ccncc2)CC1)n1cncn1 (centres undefined),7.82%,-47.8%
COCC(O)CNC(=O)c1cnc(-c2ccccc2)nc1O (centres undefined),2.15%,-7.39%
Cc1noc(C(C)C)c1C(=O)NCCN1CCCCCC1=O,2.13%,-4.24%
Cc1cn2nc(N3CCCC3Cn3nc(C)cc3C)sc2n1 (centres undefined),-7.52%,-1.2%
Cc1cc(C(=O)N2CC[C@@H]3CN(c4ncccn4)CCO[C@@H]3C2)c(C)o1,7.23%,-7.5%
Cc1cc(C)n(CC2CCCCN2C(=O)c2cnn(C)c2)n1 (centres undefined),-5.01%,-14%
CC(C)Oc1cc(N2CCC(N3CCC(O)CC3)CC2)nc(N)n1,-2.8%,2.73%
CN(C(=O)c1cccc(C(=O)NS(C)(=O)=O)c1)c1ccccc1,9.93%,-20.1%
